From PubChem BioAssay (EPA / NIEHS)
Several values for one entry are separate records, joined by “and”; a condition that tells them apart may be missing. Equal entries are not always repeated. Inconclusive results are not listed. A structure can be active in one record and inactive in another. Activity calls are given as the source filed them. Rule for the calls, unless noted: active = hit-call score of the fitted dose curve at least 0.9, where 1 is the maximum; inactive = score below 0.9.

Key:
[1] = target: human RAR-related Orphan Receptor beta (RORb), RORB (gene 6096) (UniProt Q92753); experiment: ATG_RORb_TRANS: Attagene TRANS-FACTORIAL HepG2 Assay for human RAR-related Orphan Receptor beta (RORb) (AID 2283010; active = hit-call score of the fitted dose curve at least 0.9, where 1 is the maximum)
Sequence of human RAR-related Orphan Receptor beta (RORb), RORB (gene 6096) (Q92753 whole entry, looked up, the tested form may be a part): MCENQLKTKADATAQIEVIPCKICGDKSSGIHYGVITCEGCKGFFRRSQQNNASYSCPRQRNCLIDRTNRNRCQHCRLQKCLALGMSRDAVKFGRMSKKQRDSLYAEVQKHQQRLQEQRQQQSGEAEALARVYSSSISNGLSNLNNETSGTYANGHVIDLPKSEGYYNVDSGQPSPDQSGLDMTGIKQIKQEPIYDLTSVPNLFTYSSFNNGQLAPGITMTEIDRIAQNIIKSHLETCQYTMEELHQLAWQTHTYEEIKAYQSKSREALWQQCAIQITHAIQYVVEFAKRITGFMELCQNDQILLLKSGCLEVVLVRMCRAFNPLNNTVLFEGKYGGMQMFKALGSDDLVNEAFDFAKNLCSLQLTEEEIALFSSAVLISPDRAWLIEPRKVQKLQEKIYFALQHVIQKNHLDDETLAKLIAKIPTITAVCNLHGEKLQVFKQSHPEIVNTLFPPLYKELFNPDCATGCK
Summary of the method: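 HepG2 cells transiently transfected with GAL4-UAS reporter units expressing chimeric NR-Gal4 protein; reporter mRNA measured 24 h after dosing by RT-PCR, 6-FAM labelling and capillary electrophoresis. Gain-of-signal fitted relative to DMSO baseline.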

[2] = target: human RAR-related Orphan Receptor gamma (RORg), RORC (gene 6097) (UniProt P51449); experiment: ATG_RORg_TRANS: Attagene TRANS-FACTORIAL HepG2 Assay for human RAR-related Orphan Receptor gamma (RORg) (AID 2283011; active = hit-call score of the fitted dose curve at least 0.9, where 1 is the maximum)
Sequence of human RAR-related Orphan Receptor gamma (RORg), RORC (gene 6097) (P51449 whole entry, looked up, the tested form may be a part): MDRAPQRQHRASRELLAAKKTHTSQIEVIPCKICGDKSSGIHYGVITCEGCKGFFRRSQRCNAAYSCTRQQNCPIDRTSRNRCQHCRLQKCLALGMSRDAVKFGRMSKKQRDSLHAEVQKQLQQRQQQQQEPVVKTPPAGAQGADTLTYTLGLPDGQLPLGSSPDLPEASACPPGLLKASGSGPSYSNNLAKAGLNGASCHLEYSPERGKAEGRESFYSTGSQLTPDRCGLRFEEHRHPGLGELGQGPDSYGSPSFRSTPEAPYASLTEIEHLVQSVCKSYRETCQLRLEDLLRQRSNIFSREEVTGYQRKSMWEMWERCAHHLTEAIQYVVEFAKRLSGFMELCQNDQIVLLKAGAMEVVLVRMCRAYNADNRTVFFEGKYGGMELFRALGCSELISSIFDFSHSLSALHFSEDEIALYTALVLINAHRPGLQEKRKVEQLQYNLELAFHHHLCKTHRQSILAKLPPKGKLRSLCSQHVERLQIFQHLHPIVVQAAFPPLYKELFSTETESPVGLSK
Summary of the method: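 Readout: reporter transcript induction (RT-PCR, fluorescent primer extension, capillary electrophoresis) after 24 h compound exposure of transiently transfected HepG2 cells carrying a RORg-Gal4 chimera and GAL4-UAS reporters; DMSO served as baseline, with increasing signal fitted.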

[3] = target: Retinoic acid receptor RXR-alpha (Homo sapiens) (UniProt P19793); experiment: ATG_RXRa_TRANS: Attagene TRANS-FACTORIAL HepG2 Assay for human Retinoid X Receptor alpha (RXRa) (AID 2283012; active = hit-call score of the fitted dose curve at least 0.9, where 1 is the maximum)
Sequence of Retinoic acid receptor RXR-alpha (Homo sapiens) (P19793 whole entry, looked up, the tested form may be a part): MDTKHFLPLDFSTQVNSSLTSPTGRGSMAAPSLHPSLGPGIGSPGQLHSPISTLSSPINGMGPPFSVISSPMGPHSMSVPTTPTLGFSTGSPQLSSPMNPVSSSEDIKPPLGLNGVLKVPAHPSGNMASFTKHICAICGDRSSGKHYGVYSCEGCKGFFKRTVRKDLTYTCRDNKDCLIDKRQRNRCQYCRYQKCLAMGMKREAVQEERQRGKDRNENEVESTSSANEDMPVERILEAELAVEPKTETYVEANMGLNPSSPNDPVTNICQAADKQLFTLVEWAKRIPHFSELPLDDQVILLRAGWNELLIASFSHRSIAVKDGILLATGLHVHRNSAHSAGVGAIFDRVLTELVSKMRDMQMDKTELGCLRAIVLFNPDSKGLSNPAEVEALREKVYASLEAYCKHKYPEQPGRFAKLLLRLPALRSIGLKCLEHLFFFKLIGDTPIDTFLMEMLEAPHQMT
Summary of the method: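 HepG2 cells transiently transfected with GAL4-UAS reporter units and chimeric RXRa-Gal4 protein, treated 24 h. Reporter mRNA measured by RT-PCR, fluorescent labelling, HpaI digestion and capillary electrophoresis. Induction fitted against DMSO.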

[4] = target: human Retinoid X Receptor beta (RXRb), RXRB (gene 6257) (UniProt P28702); experiment: ATG_RXRb_TRANS: Attagene TRANS-FACTORIAL HepG2 Assay for human Retinoid X Receptor beta (RXRb) (AID 2283013; active = hit-call score of the fitted dose curve at least 0.9, where 1 is the maximum)
Sequence of human Retinoid X Receptor beta (RXRb), RXRB (gene 6257) (P28702 whole entry, looked up, the tested form may be a part): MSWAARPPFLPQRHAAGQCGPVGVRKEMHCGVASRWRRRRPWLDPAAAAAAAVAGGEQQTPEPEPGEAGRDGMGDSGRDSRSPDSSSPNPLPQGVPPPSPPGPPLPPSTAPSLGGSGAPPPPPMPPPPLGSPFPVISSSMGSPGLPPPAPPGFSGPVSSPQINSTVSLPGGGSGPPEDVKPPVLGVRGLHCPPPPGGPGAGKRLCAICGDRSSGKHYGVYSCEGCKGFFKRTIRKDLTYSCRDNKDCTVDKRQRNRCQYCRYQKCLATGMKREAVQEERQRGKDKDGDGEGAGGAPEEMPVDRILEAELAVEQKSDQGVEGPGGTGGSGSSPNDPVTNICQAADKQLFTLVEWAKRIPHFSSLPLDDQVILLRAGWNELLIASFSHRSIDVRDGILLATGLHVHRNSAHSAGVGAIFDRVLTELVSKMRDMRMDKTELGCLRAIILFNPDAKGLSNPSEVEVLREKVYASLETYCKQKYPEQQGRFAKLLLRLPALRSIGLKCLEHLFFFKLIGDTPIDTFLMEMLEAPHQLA
Summary of the method: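 HepG2 cells were transiently transfected with multiplexed GAL4-UAS reporters and a chimeric RXRb-Gal4 construct, then exposed for 24 h. Reporter mRNA was quantified by RT-PCR, FAM labeling, HpaI digestion and capillary electrophoresis; gain of signal was scored against DMSO.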

[5] = target: human Thyroid Receptor alpha (THRa1), THRA (gene 7067) (UniProt P10827); experiment: ATG_THRa1_TRANS: Attagene TRANS-FACTORIAL HepG2 Assay for human Thyroid Receptor alpha (THRa1) (AID 2283014; active = hit-call score of the fitted dose curve at least 0.9, where 1 is the maximum)
Sequence of human Thyroid Receptor alpha (THRa1), THRA (gene 7067) (P10827 whole entry, looked up, the tested form may be a part): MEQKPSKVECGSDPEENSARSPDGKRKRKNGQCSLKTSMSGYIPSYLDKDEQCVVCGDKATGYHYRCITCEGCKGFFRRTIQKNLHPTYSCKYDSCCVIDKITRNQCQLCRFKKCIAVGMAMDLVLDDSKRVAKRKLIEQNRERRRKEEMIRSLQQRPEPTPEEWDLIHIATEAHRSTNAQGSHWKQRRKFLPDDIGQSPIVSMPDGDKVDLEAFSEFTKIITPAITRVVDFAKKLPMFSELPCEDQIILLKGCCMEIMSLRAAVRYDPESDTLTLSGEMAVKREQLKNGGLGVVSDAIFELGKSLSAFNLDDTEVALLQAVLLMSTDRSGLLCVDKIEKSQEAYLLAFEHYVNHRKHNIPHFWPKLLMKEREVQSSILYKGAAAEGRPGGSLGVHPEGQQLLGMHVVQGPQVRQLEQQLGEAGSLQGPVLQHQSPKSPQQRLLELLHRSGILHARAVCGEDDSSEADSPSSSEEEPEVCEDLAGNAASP
Summary of the method: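 HepG2 cells transiently transfected with multiplexed GAL4-UAS reporter units for exogenous chimeric THRa1-Gal4; reporter mRNA measured 24 h after dosing by RT-PCR, 6-FAM labelling, HpaI digestion and capillary electrophoresis. Gain-of-signal fitted versus DMSO baseline.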

[6] = read-out: E-selectin (Homo sapiens) (UniProt P16581); experiment: BSK_3C_Eselectin: BioMAP Diversity Plus: 3C Assay for Eselectin Biomarker Activity (AID 2283015); conditions: primary human endothelial cells (HUVEC); actives raise or lower the signal
Summary of the method: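 Primary human umbilical vein endothelial cells (3C system) were dosed with chemical and cell-surface E-selectin measured by ELISA 24 h later. Bidirectional curve fitting used DMSO as negative control and baseline.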

[7] = read-out: Interleukin-1 alpha (IL1a), IL1A (gene 3552); experiment: BSK_BE3C_IL1a: BioMAP Diversity Plus: BE3C Assay for Interleukin-1 alpha (IL1a) Biomarker Activity (AID 2283016); conditions: primary human bronchial epithelial cells; actives raise or lower the signal
Summary of the method: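 Human primary bronchial epithelial cells, 24 h chemical exposure; IL-1a quantified by ELISA, fitted bidirectionally against DMSO. Cytotoxicity assessed in parallel by SRB total-protein staining at the time of measurement.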

[8] = read-out: Monocyte Chemoattractant Protein-1 (MCP1), CCL2 (gene 6347); experiment: BSK_3C_MCP1: BioMAP Diversity Plus: 3C Assay for Monocyte Chemoattractant Protein-1 (MCP1) Biomarker Activity (AID 2283017); conditions: primary human endothelial cells (HUVEC); actives raise or lower the signal
Summary of the method: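 Primary human umbilical vein endothelial cells (3C system) were exposed to test chemical for 24 h, after which MCP-1 was quantified by ELISA. Activity was fitted bidirectionally against DMSO as negative control and baseline.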

[9] = read-out: Monocyte Chemoattractant Protein-1 (MCP1), CCL2 (gene 6347); experiment: BSK_4H_MCP1: BioMAP Diversity Plus: 4H Assay for Monocyte Chemoattractant Protein-1 (MCP1) Biomarker Activity (AID 2283018); conditions: primary human endothelial cells (HUVEC); actives raise or lower the signal
Summary of the method: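 Human umbilical vein endothelial cells (4H system) exposed to chemicals for 24 h in 96-well format. MCP-1 measured by ELISA; bidirectional fitting against DMSO, with SRB total-protein staining in parallel cultures for cytotoxicity.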

[10] = read-out: Human Leukocyte Antigen - DR isotype (HLADR), HLA-DRA (gene 3122); experiment: BSK_3C_HLADR: BioMAP Diversity Plus: 3C Assay for Human Leukocyte Antigen - DR isotype (HLADR) Biomarker Activity (AID 2283019); conditions: primary human endothelial cells (HUVEC); actives raise or lower the signal
Summary of the method: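 Primary human umbilical vein endothelial cells (3C system) were dosed with compound and cell-surface HLA-DR was quantified by ELISA at 24 h. Activity was fitted bidirectionally against DMSO as negative control and baseline.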

[11] = read-out: Interleukin-8 (IL8), CXCL8 (gene 3576); experiment: BSK_3C_IL8: BioMAP Diversity Plus: 3C Assay for Interleukin-8 (IL8) Biomarker Activity (AID 2283020); conditions: primary human endothelial cells (HUVEC); actives raise or lower the signal
Summary of the method: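 Primary human umbilical vein endothelial cells were dosed for 24 h. IL-8 was quantified by ELISA and fitted bidirectionally against DMSO. Cytotoxicity was assessed in parallel cultures by SRB staining at 560 nm.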

[12] = read-out: Monokine induced gamma interferon (MIG), CXCL9 (gene 4283); experiment: BSK_3C_MIG: BioMAP Diversity Plus: 3C Assay for Monokine induced gamma interferon (MIG) Biomarker Activity (AID 2283021); conditions: primary human endothelial cells (HUVEC); actives raise or lower the signal;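 for AC50: MIG protein level measured by immunoassay in the treated endothelial cultures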
Summary of the method: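 HUVEC primary endothelial cultures dosed with chemical; MIG quantified by ELISA at 24 h. Data fitted bidirectionally against DMSO control, with parallel SRB total-protein staining for cytotoxicity.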

[13] = BSK_3C_SRB: Viability Assessment in the BioMAP Diversity Plus: 3C Assay (AID 2283023); conditions: primary human endothelial cells (HUVEC);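 note: fitted both ways against DMSO so a hit may be signal rise or drop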
Summary of the method: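 Primary human umbilical vein endothelial cells in the 3C system were read 24 h after compound dosing. Total protein was stained with 0.1% sulforhodamine B after 10% TCA fixation and read at 560 nm, with bidirectional fitting against DMSO as baseline.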

[14] = read-out: Matrix Metallopeptidase 1 (MMP1), MMP1 (gene 4312); experiment: BSK_BE3C_MMP1: BioMAP Diversity Plus: BE3C Assay for Matrix Metallopeptidase 1 (MMP1) Biomarker Activity (AID 2283024); conditions: primary human bronchial epithelial cells; actives raise or lower the signal
Summary of the method: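 Human primary bronchial epithelial cells (BE3C system) dosed for 24 h; MMP-1 quantified by ELISA. Bidirectional fit against DMSO; cytotoxicity tracked in parallel cultures by SRB total-protein staining.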

[15] = read-out: Pselectin, SELP (gene 6403); experiment: BSK_4H_Pselectin: BioMAP Diversity Plus: 4H Assay for Pselectin Biomarker Activity (AID 2283026); conditions: primary human endothelial cells (HUVEC); actives raise or lower the signal
Summary of the method: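 Primary human umbilical vein endothelial cells were treated 24 h, and cell-surface P-selectin was then quantified by ELISA. Bidirectional fit versus DMSO; cytotoxicity checked in parallel cultures by SRB total-protein staining.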

[16] = BSK_4H_SRB: Viability Assessment in the BioMAP Diversity Plus: 4H Assay (AID 2283027); conditions: primary human endothelial cells (HUVEC);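 note: cells exposed to compound for 24 h before staining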;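 for AC50: curves fitted both ways versus DMSO so AC50 may be loss or gain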
Summary of the method: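 Human umbilical vein endothelial cells were dosed with chemical and, after 24 h, fixed with 10% TCA, stained with 0.1% sulforhodamine B, and read at 560 nm to give total protein as a cytotoxicity measure. Bidirectional fitting relative to DMSO control.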

[17] = BSK_BE3C_SRB: Viability Assessment in the BioMAP Diversity Plus: BE3C Assay (AID 2283028); conditions: primary human bronchial epithelial cells
Summary of the method: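 Human primary bronchial epithelial cells were exposed to test chemicals for 24 h. Total protein in parallel cultures was then measured by staining with 0.1% sulforhodamine B after 10% TCA fixation, with absorbance read at 560 nm. Activity was fitted bidirectionally against DMSO.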

[18] = read-out: Thrombomodulin, THBD (gene 7056); experiment: BSK_3C_Thrombomodulin: BioMAP Diversity Plus: 3C Assay for Thrombomodulin Biomarker Activity (AID 2283029); conditions: primary human endothelial cells (HUVEC); actives raise or lower the signal
Summary of the method: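 Human umbilical vein endothelial cells were exposed to chemicals for 24 h; cell-surface thrombomodulin quantified by ELISA, with bidirectional fitting against DMSO baseline.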

[19] = target: human Vitamin D Receptor (VDR), VDR (gene 7421) (UniProt P11473); experiment: ATG_VDR_TRANS: Attagene TRANS-FACTORIAL HepG2 Assay for human Vitamin D Receptor (VDR) (AID 2283022; active = hit-call score of the fitted dose curve at least 0.9, where 1 is the maximum)
Sequence of human Vitamin D Receptor (VDR), VDR (gene 7421) (P11473 whole entry, looked up, the tested form may be a part): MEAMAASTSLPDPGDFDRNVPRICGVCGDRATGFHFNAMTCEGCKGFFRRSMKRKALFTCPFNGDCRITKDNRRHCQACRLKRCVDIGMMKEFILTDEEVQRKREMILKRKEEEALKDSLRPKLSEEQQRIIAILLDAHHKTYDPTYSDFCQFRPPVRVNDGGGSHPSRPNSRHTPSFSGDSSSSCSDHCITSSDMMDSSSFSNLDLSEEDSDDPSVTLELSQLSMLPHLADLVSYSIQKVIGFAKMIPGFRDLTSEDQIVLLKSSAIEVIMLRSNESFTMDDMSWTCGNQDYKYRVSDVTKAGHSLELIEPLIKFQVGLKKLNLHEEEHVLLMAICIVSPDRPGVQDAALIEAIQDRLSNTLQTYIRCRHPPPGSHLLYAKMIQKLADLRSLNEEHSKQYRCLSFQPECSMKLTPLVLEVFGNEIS
Summary of the method: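 HepG2 cells were transiently transfected with multiple GAL4-UAS reporter units, so signal reflects exogenous chimeric receptor-Gal4 activity. After 24 h compound exposure, reporter mRNA was measured by RT-PCR, fluorescent labelling and capillary electrophoresis, fitted for gain of signal versus DMSO.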

Measured: AC50

Sequence of E-selectin (Homo sapiens) (P16581 whole entry, looked up): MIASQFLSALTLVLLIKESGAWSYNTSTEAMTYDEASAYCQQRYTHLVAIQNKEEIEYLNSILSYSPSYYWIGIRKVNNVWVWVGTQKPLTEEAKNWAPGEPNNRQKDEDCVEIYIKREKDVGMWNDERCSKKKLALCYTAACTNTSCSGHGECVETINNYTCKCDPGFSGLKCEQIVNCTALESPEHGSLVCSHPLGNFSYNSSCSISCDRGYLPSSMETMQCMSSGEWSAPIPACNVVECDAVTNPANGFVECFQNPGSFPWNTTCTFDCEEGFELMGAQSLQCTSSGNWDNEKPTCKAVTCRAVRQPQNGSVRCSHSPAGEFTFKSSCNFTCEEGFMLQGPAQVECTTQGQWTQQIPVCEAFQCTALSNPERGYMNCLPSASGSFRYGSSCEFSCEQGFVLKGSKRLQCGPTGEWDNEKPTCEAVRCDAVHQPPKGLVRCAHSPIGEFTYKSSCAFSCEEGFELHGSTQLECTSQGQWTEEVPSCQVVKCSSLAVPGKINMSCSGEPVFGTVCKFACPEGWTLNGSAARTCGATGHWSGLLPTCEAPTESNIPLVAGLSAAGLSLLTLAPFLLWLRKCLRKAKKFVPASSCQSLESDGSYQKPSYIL

CCC(C)(c1ccc(O)cc1)c1ccc(O)cc1
active: [4] 9.02 µM and 17.8 µM and 19.6 µM | [8] 20 µM | [9] 10.7 µM | [10] 24.7 µM | [11] 22.9 µM | [13] 30 µM | [14] 20 µM | [15] 32.1 µM | [16] 24.3 µM
inactive: [1] | [2] | [3] | [4] | [5] | [6] | [7] | [12] | [17] | [18]

ClC1=C(Cl)[C@]2(Cl)[C@@H]3[C@@H]4C[C@@H]([C@H]5O[C@@H]45)[C@@H]3[C@@]1(Cl)C2(Cl)Cl
active: [4] 24.4 µM | [10] 20 µM | [13] 12.5 µM
not listed: [2] | [5] | [9] | [18]
inactive: all other assays above

CCC(=O)O[C@H]1CC[C@H]2[C@@H]3CCC4=CC(=O)CC[C@]4(C)[C@H]3CC[C@]12C
active: [6] 32.6 µM | [8] 29 µM | [9] 31.8 µM | [10] 33.9 µM | [11] 27.3 µM | [12] 38.8 µM | [13] 28.4 µM | [15] 34 µM | [16] 33.5 µM
inactive: [2] | [3] | [4] | [5] | [7] | [19] | [14] | [17]
